# hcDAF12 agonist – activators of H. contortus DAF-12 nuclear receptor. HEK293 hcDAF-12 lit1-tk-luc reporter, luminescence; 0% DMSO, 100% Δ7-dafachronic acid. activation, % at 6.8 µM. actives 1.4% (n = 370,000);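 active = activation above the mean of all tested compounds plus 3 SD, cut at about 5.5% in these data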;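 also: 100% = response to 3 µM Δ7-dafachronic acid high control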
# SMARCA2 act – SMARCA2 function activation, primary screen; MG213 cells, MMTV-luciferase reporter, dexamethasone, overnight; activation, % at 9.1 µM; actives 1% (n = 370,000); AID 652017; in the data active = activation above about 7.8%;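 also: 0% = vehicle wells and 100% = reference activator wells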
# hgDAF12 agonist – activates the H. glycines DAF-12 receptor ligand-binding domain. HEK293 GAL4-hgDAF12 UAS-luciferase reporter, agonist luminescence; normalized to butyrate control. activation, % at 6.8 µM. actives 1.8% (n = 370,000). AID 687014;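 active = activation above a cutoff set at the mean of all screened compounds plus 3 SD, cut at about 10% in these data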;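 also: 0% = DMSO wells and 100% = sodium butyrate wells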
# ssDAF12 agonist – S. stercoralis DAF-12 activation, primary screen. actives 1% (n = 370,000). activation, % at 6.8 µM. HEK293 ssDAF-12/GRIP1 lit1-tk-luc reporter, luminescence; % of 3 µM dafachronic acid response;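 active = activation above the mean over all tested compounds plus 3 SD, cut at about 0.9% in these data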;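 also: 0% = DMSO-only wells and 100% = 3 µM delta7-dafachronic acid wells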
# DAX1 inh-1 – inhibitors of DAX1 repression of SF-1 activated StAR promoter | HEK293T StAR-luciferase reporter, SF-1/DAX-1 repression relief | inhibition, % at 6.8 µM | actives 1.1% (n = 370,000) | AID 652010;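 active = inhibition above the mean over all tested compounds plus 3 SD, cut at about 3.6% in these data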;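 also: 0% = DAX-1 cells with DMSO and 100% = cells lacking DAX-1 with DMSO; higher inhibition means more luminescence from relief of DAX-1 repression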
# DAX1 inh-2 – NR0B1 (DAX1) inhibition. HEK293 Gal4-DAX1 luciferase reporter, luminescence. inhibition, % at 6.75 µM. actives 0.99% (n = 340,000);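 active = inhibition above the mean over all tested compounds plus 3 SD, cut at about 4.2% in these data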;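 also: 0% = DAX1-transfected cells with DMSO and 100% = empty-vector control cells with DMSO; inhibition shows as a rise in luminescence from relieved DAX1 repression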
# Target sequence (P51843 207-470 limits assumed): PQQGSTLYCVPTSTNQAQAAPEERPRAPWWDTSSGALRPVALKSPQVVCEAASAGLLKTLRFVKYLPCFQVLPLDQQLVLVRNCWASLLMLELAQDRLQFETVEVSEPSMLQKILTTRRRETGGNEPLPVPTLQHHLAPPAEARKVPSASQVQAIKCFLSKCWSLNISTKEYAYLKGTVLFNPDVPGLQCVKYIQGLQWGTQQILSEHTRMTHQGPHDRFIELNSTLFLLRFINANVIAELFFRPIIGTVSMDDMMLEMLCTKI
# Starred values were filed as active, the others as inactive; / = no result shown; ! = not active in a repeat. Hits are enriched below; roughly 4.8% of the tested compounds scored in any of these assays.
SMILES,hcDAF12 agonist,SMARCA2 act,hgDAF12 agonist,ssDAF12 agonist,DAX1 inh-1,DAX1 inh-2
O=C1CCNc2c(Cl)cc(Cl)cc21,-1,2,-1,-1,0,5.0*
Cc1cccnc1NC(N)=S,0,-4,2,-1,0,1
CC(=O)c1ccc(NC(=O)CN2c3cccc4cccc(c34)S2(=O)=O)cc1,2,-4,4,-1,-3,6.0*
CCn1cc(C(=O)NCCCN2CCCC(C)C2)c(=O)c2cc(S(=O)(=O)N3CCOCC3)ccc21 (stereo not drawn),0,-2,-2,0,0,1
CCOc1ccc(/C=N/n2c(-c3ccccc3)n[nH]c2=S)cc1,-2,-5,0,-1,0,5.8*
Cc1nnc(SCc2nnc(-c3ccccc3Br)o2)s1,1,1,3,-1,1,1
O=c1c2c(nc3n1CCCCC3)sc1c(O)c(Br)ccc12,4,3,6,0,4.4*,2
CCCc1cc(=O)oc2cc(C)cc(OCC(=O)Nc3ccccn3)c12,0,0,2,-2,-1,0
O=C(NC1CC1)C1=C[C@H](c2ccc3c(c2)OCO3)C[C@H](OCc2ccc(CO)cc2)O1,-1,3,11*,0,0,2
O=C(NC1CCCCCC1)c1ccc(CS(=O)(=O)Cc2ccccc2F)o1,0,-4,5,-1,0,0
CC(NC(=O)CCc1nnc(C2(c3ccc(Cl)cc3)CCC2)o1)C1CC1 (stereo not drawn),0,1,3,0,0,4.4*
CCOC(=O)CON1C(=O)C(C)(C)N(OCC(=O)OCC)C(=O)C1(C)C,0,1,-1,1.0*,1,0
Cc1ccc(-c2nc(N3CCN(C)CC3)c3ccccc3n2)cc1,6.3*,1,5,0,0,1
CCCC(=O)Nc1ccc2oc(-c3cncc(Br)c3)nc2c1,5,1,7,0,1,2
Cc1ccc(Cl)c2c1NC(=O)C2(O)CC(=O)c1ccc(Br)cc1 (stereo not drawn),5,3,3,0,1,0
O=C(CSc1ccc(-c2ccccc2)nn1)N1CCCCC1,5,1,7,1.0*,2,1
CCOC(=O)Cc1c(C)nc(SC)[nH]c1=O,0,1,11*,-1,0,0
CN1CCN(c2ccc(NC(=O)c3ccccc3Br)cc2)CC1,4,4,6,-1,1,2
O=C(NC1CCCCCCC1)c1cc([N+](=O)[O-])ccc1Cl,0,-4,2,-1,-1,0
CC(CCCN1CCCC1)Nc1ccnc2cc(Cl)ccc12 (stereo not drawn),1,-3,1,0,0,7.0*
O=C(Nc1ccccc1)c1ccc(-c2ccccc2C(F)(F)F)o1,-1,4,7,-1,1,0
CC1=NN(C(N)=S)C(=O)C1N=Nc1ccc(C)c(Br)c1 (stereo not drawn),6.1*,2,8,0,1,2
COC(=O)c1cc2c(c3c4cc(OC)ccc4n(S(=O)(=O)c4ccc(OC)cc4)c13)C(=O)N(C)C2,1,0,1,0,-2,/
Cc1ccc(Cc2nc(-c3ccccn3)no2)cc1,3,8,13*,0,3,2
Cc1ccc(CNC(=O)NCc2ccccc2)cc1,0,1,1,-1,0,1
SMILES,hcDAF12 agonist,SMARCA2 act,hgDAF12 agonist,ssDAF12 agonist,DAX1 inh-1,DAX1 inh-2
COC(=O)c1ccc(CNc2ccc(C(C)=O)cc2)cc1,1,-1,3,-1,0,/
Cn1nnnc1SCc1ccc(C(=O)Nc2ccccc2F)cc1,0,3,5,-1,1,1
O=c1c2ccccc2sn1-c1ccccc1,0,5,1,-1,-2,0
CCOC(=O)c1c(CN2CCC(C)CC2)n(C)c2cc(Br)c(OC)cc12,1,-3,-2,-1,0,4.9*
CCOC(=O)c1c(-c2ccccc2)c2cc(OC)ccc2n1CCCN(C)C,0,-1,0,-1,0,1
Cc1c(C(=O)N2CCN(C)CC2)oc2ccc(Br)cc12,1,2,4,-1,1,5.0*
COc1ccc(/C=N/NC(=O)CCC(=O)Nc2ccccc2)cc1OC,0,-1,2,-1,0,1
FC(F)(F)c1ccc(Oc2ccc(Cl)cc2Br)nc1,-1,2,0,25*,0,0
CCCCn1nnnc1C1(C)CCC(=O)N1CCc1ccc(OC)c(OC)c1 (stereo not drawn),0,-3,3,-1,0,/
O=C(OCC(=O)N1CCCC1)c1cc(F)c(F)cc1Cl,-3,4,2,-1,0,1
Cc1cc(NS(=O)(=O)c2ccc(NC(=O)Nc3ccccc3)cc2)no1,0,-1,-1,-1,0,1
CCOC(=O)C1(Cc2cccc(OC)c2)CCCN(C(=O)c2ccc(OC)o2)C1 (stereo not drawn),5,4,5,0,4.3*,1
COc1cccc(COC(=O)Nc2ccccc2)c1OC,2,0,12*,0,3,/
Cc1cc(NS(=O)(=O)c2ccc(NC(=S)NCc3ccccc3)cc2)no1,-1,-1,0,-1,0,6.5*
COc1ccc(C2Nc3ccccc3C(=O)N2c2ccccc2)cc1CN1CCOCC1 (stereo not drawn),1,1,0,-1,-1,6.1*
Cc1nc(Nc2ccccc2)sc1C(=O)c1ccccc1,0,-1,6,-2,0,/
CCCCNC(=S)N(CCN(CC)CC)Cc1cc2cc3c(cc2[nH]c1=O)OCO3,-2,0,-1,-1,0,-2
COc1cccc(NC(=O)n2nc(N)cc2-c2ccc(Cl)cc2)c1,0,-1,12*,-1,-1,-1
CCOc1cc(/C=C(/C#N)c2nc3ccccc3[nH]2)ccc1Oc1ccc([N+](=O)[O-])cn1,5.8*,2,5,-1,-1,0
COc1cc(NC(=O)c2ccc(N)nc2)cc(C(=O)Nc2cccc(C(F)(F)F)c2)c1,0,7.9*!,1,-1,-1,1
Cc1ccc(-c2cnn(-c3cccc([N+](=O)[O-])c3)c2N)cc1,-1,2,11*,-1,0,2
